Consider 40 molecules from PubChem BioAssay (NCATS).

The source made the active and inactive calls. Calls follow the shape of the dose curve; as a rule, active = well fitted curve in the direction sought with a large enough effect; inactive = no such curve, though single readings can be large or run the other way.

The target of the assay is Alpha-galactosidase (Coffea arabica) (UniProt Q42656). As to the kind of experiment: Counterscreen for Glucocerebrosidase Inhibitors: qHTS Assay for Coffee Bean alpha-Galactosidase at pH 5.9 (AID 998).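 Also: plate controls were uninhibited enzyme for no effect and no-enzyme basal signal for full effect.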 The settings on record: coffee bean alpha-galactosidase enzyme assay; series mostly up to 76.9 µM; activity, negative = inhibition: at the top concentration. The text has this: NIH Chemical Genomics Center [NCGC]
Chain of Alpha-galactosidase (Coffea arabica) (Q42656 whole entry, looked up): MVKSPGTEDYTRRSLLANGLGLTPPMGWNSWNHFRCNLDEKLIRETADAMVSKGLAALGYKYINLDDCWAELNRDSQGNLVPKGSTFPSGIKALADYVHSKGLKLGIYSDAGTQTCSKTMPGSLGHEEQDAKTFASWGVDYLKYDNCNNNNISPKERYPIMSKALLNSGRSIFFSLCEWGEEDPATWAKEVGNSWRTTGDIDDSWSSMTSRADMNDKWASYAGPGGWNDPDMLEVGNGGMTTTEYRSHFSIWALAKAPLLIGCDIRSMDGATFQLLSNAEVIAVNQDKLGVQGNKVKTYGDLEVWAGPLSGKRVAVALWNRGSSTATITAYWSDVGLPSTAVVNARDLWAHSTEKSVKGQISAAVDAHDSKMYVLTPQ
NIH Molecular Libraries Screening Centers Network [MLSCN]
PI Name: Zheng, Wei [NIH]
Alpha-galactosidase is a homodimeric glycoprotein that hydrolyzes the terminal alpha-galactosyl moieties from glycolipids and glycoproteins. Deficiency of this enzyme results in Fabry Disease with progressive accumulation of globotriaosylceramide and other glycosphingolipids in vascular endothelial cells that causes renal failure, myocardial infarction and stroke, and premature death in patients. It has reported that the improper folding and trafficking of alpha-galactosidase resulted from the genetic mutations may account for a significant numbers of Fabry patients. […] We optimized this coffee bean alpha-galactosidase assay in 1536-well plate format as a counter-screen assay for identifying the selective small molecule inhibitors of other lysosomal enzymes.
NCGC Assay Protocol Summary:
This is a fluorogenic enzyme assay with 4-Methylumbelliferyl alpha-D-galactopyranoside as the substrate and green coffee bean […] (from Sigma-Aldrich) as the enzyme preparation. Upon the hydrolysis of this fluorogenic substrate, the resulting product, […]. 4-Methyllumbelliferone, can be excited at 365 nm and emits at 440 nm which can be detected by a standard fluorescence plate reader. Data were normalized to the controls for basal activity (without enzyme) and 100% activity (with enzyme). In the AC50 values were determined from concentration-response data modeled with the standard Hill equation.
Assay buffer: 50 mM citric acid, 0.005% Tween-20, pH 5.9. (pH 5.9 is an optimal condition for this enzyme assay.)
1536-well assay protocol for the coffee bean alpha-galactosidase:
(1) Add 2 ul/well of enzyme (2 nM final)
(2) Add 23 nL compounds in DMSO solution. The final titration was 0.7 nM to 77 uM.
(3) Add 1 ul of substrate (80 uM final)
(4) Incubate at room temperature for 20 min.
(5) Add 2 ul stop solution (1M NaOH and 1M Glycine mixture, pH 10)
(6) Detect the assay plate in a ViewLux plate reader (PerkinElmer) with Ex=365 nm and Em=440nm.
Keywords: Alpha-galactosidase, Fabry Disease, pharmacological chaperone, chaperone therapy, high throughput screening, alpha-galactosidase inhibitor, MLSMR, MLSCN, NIH Roadmap, qHTS and NCGC
As for `CCCN(CCC)[C@@H]1CCc2ccc(O)cc2C1`, the molecule was called inactive. In the case of `CC[C@@]1(O)C(=O)OCc2c1cc1n(c2=O)Cc2cc3ccccc3nc2-1`, the “activity, negative = inhibition” value is 10.6% (inactive). Still for that read-out and setting: for `Cc1cccc(C#Cc2ccccc2)n1` the value was 2.39% (inactive); for `c1ccc(CCCN2CCN(CCOC(c3ccccc3)c3ccccc3)CC2)cc1`, -6.68% (inactive).

As to `Cn1cnc(CCN)c1`, the “activity, negative = inhibition” value is 1.39% (inactive). Consider `CCCN1CCC[C@H](c2cccc(O)c2)C1`, for which the molecule was called inactive. As to `CN[C@@H]1C[C@@H](c2ccc(Cl)c(Cl)c2)c2ccccc21`, the “activity, negative = inhibition” value is -1.8% (inactive). As for `CCN1CCc2nc(N)oc2CC1`, the “activity, negative = inhibition” value was -2.61% (inactive).

For `CC(C)c1ccc2c(c1)c(SC(C)(C)C)c(CC(C)(C)C(=O)O)n2Cc1ccc(Cl)cc1`, the “activity, negative = inhibition” value is -8.68% (inactive). The same measure, in the same setting: in the case of `CCN(CC)CCNC(=O)c1ccc(NC(C)=O)cc1` it was -1.32% (inactive); in that of `Cc1nc(-c2ccc(-c3ccc(C(=O)N4CCc5cc6c(cc54)C4(CCN(C)CC4)CO6)cc3)c(C)c2)no1`, -3.22% (inactive); in that of `CC(C)Oc1cccnc1N(C)C1CCN(Cc2ccccc2)CC1`, -0.96% (inactive). Same read-out and setting: in the case of `c1ccc2sc(C3(N4CCCCC4)CCCCC3)cc2c1` it was -1.54% (inactive). Still for that read-out and setting: in the case of `CCCCc1ccc(C(=O)O)nc1` it was 2.38% (inactive); in that of `Cc1nccc2c1[nH]c1ccccc12`, 0.354% (inactive). Take `CC(=O)Oc1ccccc1C(=O)O`: the “activity, negative = inhibition” value was 2.3% (inactive). As to `CCCN1CCO[C@@H]2c3cc(O)ccc3OC[C@H]21`, the molecule was called inactive.

Take `C[C@]12N[C@H](Cc3ccccc31)c1ccccc12`: the result was inactive. `CNCCc1ccc(O)c(O)c1`: the “activity, negative = inhibition” value is -4.96% (inactive). Still for that read-out and setting: in the case of `CCOC(=O)C1=C[C@@]2(CC)CCCN3CCc4c(n1c1ccccc41)[C@H]32` it was -1.46% (inactive); in that of `CCn1cc(C(=O)O)c(=O)c2cc3c(cc21)OCO3`, 0.236% (inactive); in that of `CC(=O)NCCc1c[nH]c2ccccc12`, -0.374% (inactive).

Regarding `C[C@]12C[C@H](O)[C@H]3[C@@H](CCC4=CC(=O)CC[C@@]43C)[C@@H]1CC[C@@H]2C(=O)CO`, the “activity, negative = inhibition” value is 1.35% (inactive). Regarding `NCCc1c[nH]c2ccccc12`, the “activity, negative = inhibition” value is -1.14% (inactive). Still for that read-out and setting: in the case of `C[N+](C)(C)CC(=O)O` it was -4.77% (inactive); in that of `Cc1c(C(=O)c2cccc3ccccc23)c2cccc3c2n1[C@H](CN1CCOCC1)CO3`, -17.7% (inactive). On the same count and under the same terms, for `O=C(O)Cc1cnc[nH]1` the value was 0.725% (inactive); for `COc1ccc2c(c[n+](C)c3c4cc5c(cc4ccc23)OCO5)c1OC`, -3.47% (inactive); for `CC(C)(Sc1ccc(CCN(CCCCC2CCCCC2)C(=O)NC2CCCCC2)cc1)C(=O)O`, 1.39% (inactive).

`NC(=NCCC[C@H](N)C(=O)O)N[N+](=O)[O-]`: the “activity, negative = inhibition” value was -0.003% (inactive). The same measure, in the same setting: in the case of `O=C1CCCN1CC#CCN1CCCC1` it was 1.96% (inactive). Same read-out and setting: for `CNCCc1c[nH]c2ccc(O)cc12` the value was -0.969% (inactive); for `CC#C[C@]1(O)CC[C@H]2[C@@H]3CCC4=CC(=O)CCC4=C3[C@H](c3ccc(N(C)C)cc3)C[C@@]21C`, -9.55% (inactive); for `CC1=NN=C(c2ccc(N)cc2)c2cc3c(cc2C1)OCO3`, -0.331% (inactive). Still for that read-out and setting: for `CCc1c(C)[nH]c2c1C(=O)C(CN1CCOCC1)CC2` (stereo not given) the value was -1.68% (inactive); for `NCc1cc(=O)[nH]o1`, 0.876% (inactive); for `C#CCOC(=O)C1=CCCN(C)C1`, 1.23% (inactive). Consider `C[C@@H]1O[C@H](C[N+](C)(C)C)C[C@H]1O`, for which the “activity, negative = inhibition” value was 0.464% (inactive).

Turning to `Clc1cnc(Oc2ccc(Oc3ncc(Cl)cc3Cl)cc2)c(Cl)c1`, the “activity, negative = inhibition” value was 4.84% (inactive). The same measure, in the same setting: in the case of `O=C(O)CC[N+](=O)[O-]` it was 3.57% (inactive).
